Data: PubChem BioAssay (Tox21)
Records with an inconclusive call do not appear. The source made the active and inactive calls. Unless noted, the call rests on the fitted dose curve.

Tests used:
[1] = Nuclear factor erythroid 2-related factor 2/antioxidant responsive element (Nrf2/ARE) small molecule agonists: luciferase reporter gene qHTS assay in human keratinocytes (AID 1919969); further: nearly all actives have a fitted effect of over 35% in size
[2] = biological target: Gonadotropin-releasing hormone receptor (Homo sapiens) (UniProt P30968); assay: Human gonadotropin-releasing hormone receptor (GnRHR) small molecule agonists, calcium flux assay in GnRHR-HEK293 cells (AID 1920063); further: nearly all actives have a fitted effect of over 35% in size
Chain of Gonadotropin-releasing hormone receptor (Homo sapiens) (P30968 whole entry, looked up): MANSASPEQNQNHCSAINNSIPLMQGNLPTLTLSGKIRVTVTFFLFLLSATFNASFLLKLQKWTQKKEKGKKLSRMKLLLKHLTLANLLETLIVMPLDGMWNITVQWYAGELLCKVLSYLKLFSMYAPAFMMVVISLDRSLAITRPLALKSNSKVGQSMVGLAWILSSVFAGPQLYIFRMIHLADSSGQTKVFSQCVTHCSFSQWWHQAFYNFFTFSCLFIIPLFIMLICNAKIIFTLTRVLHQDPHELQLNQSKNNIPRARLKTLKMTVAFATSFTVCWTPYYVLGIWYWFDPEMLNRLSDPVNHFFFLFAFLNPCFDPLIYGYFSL
Summary of the method: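 Compounds dissolved in DMSO are pin-transferred onto dye-loaded GnRHR-HEK293 cells, which were seeded 18 h before at 37 C/5% CO2. Calcium signal is read as fluorescence intensity at 1 s intervals for 3 min.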

[3] = biological target: KiSS-1 receptor (Homo sapiens) (UniProt Q969F8); assay: Human kisspeptin (KISS1R) small molecule agonists, calcium flux assay in KISS1R-HEK293 cells (AID 1920064; active means well fitted activation curve with a large enough effect in the repeat runs)
Chain of KiSS-1 receptor (Homo sapiens) (Q969F8 whole entry, looked up): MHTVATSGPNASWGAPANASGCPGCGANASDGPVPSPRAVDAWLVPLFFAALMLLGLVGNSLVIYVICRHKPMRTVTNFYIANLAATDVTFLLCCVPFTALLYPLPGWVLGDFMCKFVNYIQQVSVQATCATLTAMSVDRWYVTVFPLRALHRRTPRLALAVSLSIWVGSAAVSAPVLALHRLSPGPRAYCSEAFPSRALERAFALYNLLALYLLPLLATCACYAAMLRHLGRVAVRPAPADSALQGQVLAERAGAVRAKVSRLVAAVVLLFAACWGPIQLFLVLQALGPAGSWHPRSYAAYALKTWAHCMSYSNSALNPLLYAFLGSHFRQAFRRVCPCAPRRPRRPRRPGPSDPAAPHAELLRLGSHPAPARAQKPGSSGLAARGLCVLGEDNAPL
Summary of the method: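 Cell line: HEK293, stable human KISS1R. Dye loading 1 h at 37 C after 18 h culture. Read: kinetic fluorescence, 480/540 nm, 3 min at 1 s intervals.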

[4] = G protein-coupled receptor (GPCR) small molecule agonists, calcium flux assay: HEK293 wild type cell line counter screen (AID 1920065)
Summary of the method: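 Tox21 10K compounds, 15 concentrations each in triplicate, pin-transferred in DMSO onto dye-loaded cells; kinetic read at 480/540 nm for 3 min, 1 s intervals.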

[5] = p53 small molecule agonists, cell-based qHTS assay with human liver microsomes (AID 1963577);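 further: p53 response element beta-lactamase reporter cells with liver microsomes plus NADPH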
Summary of the method: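 16 h, 37 C exposure of p53RE-bla cells to compounds with human liver microsomes and NADPH (0.5 mg/mL final each); detection via LiveBLAzer mixture, 2 h dark at room temperature.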

[6] = p53 small molecule agonists, cell-based qHTS assay with rat liver microsomes (AID 1963578)
Summary of the method: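 With rat liver microsomes and NADPH present (0.5 mg/mL final each), p53RE-bla cells are treated with compound for 16 h at 37 C. LiveBLAzer detection mixture is then applied for 2 h at room temperature in the dark.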

[7] = p53 small molecule agonists, cell-based qHTS assay with human liver microsomes: qHTS cell viability counter screen (AID 1963579); further: nearly all actives have a fitted effect of over 45% in size
Summary of the method: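 In this multiplexed counter screen, the reporter plates were subsequently treated with CellTiter-Glo so that cell viability, reflected by luminescence, could be recorded for p53RE-bla cells dosed 16 h with compounds under microsomal activation (HLM and NADPH).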

[8] = p53 small molecule agonists, cell-based qHTS assay with rat liver microsomes: qHTS cell viability counter screen (AID 1963580); further: nearly all actives have a fitted effect of over 45% in size
Summary of the method: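 After the beta-lactamase ratio was read, CellTiter-Glo was added to the same wells and luminescence measured at 30 min; cells had been treated 16 h at 37 C with compounds, rat liver microsomes and NADPH (0.5 mg/mL final each).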

[9] = p53 small molecule agonists, cell-based qHTS assay: qHTS cell viability counter screen (AID 1963581); further: nearly all actives have a fitted effect of over 45% in size
Summary of the method: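 ATP content measured by luminescence in HCT-116 p53RE-bla cells treated 16 h at 37 C, same wells as the reporter screen.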

[10] = p53 small molecule agonists, cell-based qHTS assay (AID 1963582; active means well fitted activation curve with a large enough effect in the signal ratio in the repeat runs, not every such curve was filed as active; the % refers to the signal ratio)
Summary of the method: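 16 h compound exposure (37 C) of p53 response element–bla cells, preceded by 5 h recovery at 37 C/5% CO2; read-out via LiveBLAzer B/G FRET substrate, 2 h RT, fluorescence intensity.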

[11] = biological target: 5-hydroxytryptamine receptor 2A (Homo sapiens) (UniProt P28223); assay: 5-hydroxytryptamine receptor 2A (HTR2A) small molecule antagonists, cell-based qHTS assay (AID 1963586); further: nearly all actives have a fitted effect of over 45% in size
Chain of 5-hydroxytryptamine receptor 2A (Homo sapiens) (P28223 whole entry, looked up): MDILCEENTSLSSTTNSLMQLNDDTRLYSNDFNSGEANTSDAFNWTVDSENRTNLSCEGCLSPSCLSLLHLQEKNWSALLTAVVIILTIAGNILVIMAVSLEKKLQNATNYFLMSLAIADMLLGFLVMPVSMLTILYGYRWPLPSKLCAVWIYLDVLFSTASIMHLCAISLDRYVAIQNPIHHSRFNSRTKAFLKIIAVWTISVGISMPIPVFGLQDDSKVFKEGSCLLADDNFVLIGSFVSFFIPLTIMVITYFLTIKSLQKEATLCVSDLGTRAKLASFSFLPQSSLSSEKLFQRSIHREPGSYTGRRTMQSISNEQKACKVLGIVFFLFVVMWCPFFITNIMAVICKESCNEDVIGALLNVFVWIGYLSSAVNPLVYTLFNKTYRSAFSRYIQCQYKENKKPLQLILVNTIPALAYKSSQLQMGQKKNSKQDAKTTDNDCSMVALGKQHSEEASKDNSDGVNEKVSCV
Summary of the method: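 CHO cells stably expressing human HTR2A were plated for 18 h at 37 C, then loaded with calcium dye for 1 h. Compounds were preincubated 5 min at room temperature before DOI (4 nM solution) was added. Kinetic fluorescence was read for 3 min.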

[12] = biological target: 5-hydroxytryptamine receptor 2A (Homo sapiens) (UniProt P28223); assay: 5-hydroxytryptamine receptor 2A (HTR2A) small molecule agonists, cell-based qHTS assay (AID 1963587); further: nearly all actives have a fitted effect of over 30% in size
Summary of the method: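 CHO cells stably expressing human HTR2A, plated 18 h, loaded with calcium dye 1 h at 37 C. Agonist mode: compounds added and intracellular calcium fluorescence recorded kinetically for 2 min at 1 sec intervals.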

[13] = biological target: Muscarinic acetylcholine receptor M1 (Homo sapiens) (UniProt P11229); assay: Cholinergic receptor muscarinic 1 (CHRM1) small molecule agonists, cell-based qHTS assay (AID 1963589); further: nearly all actives have a fitted effect of over 35% in size
Chain of Muscarinic acetylcholine receptor M1 (Homo sapiens) (P11229 whole entry, looked up): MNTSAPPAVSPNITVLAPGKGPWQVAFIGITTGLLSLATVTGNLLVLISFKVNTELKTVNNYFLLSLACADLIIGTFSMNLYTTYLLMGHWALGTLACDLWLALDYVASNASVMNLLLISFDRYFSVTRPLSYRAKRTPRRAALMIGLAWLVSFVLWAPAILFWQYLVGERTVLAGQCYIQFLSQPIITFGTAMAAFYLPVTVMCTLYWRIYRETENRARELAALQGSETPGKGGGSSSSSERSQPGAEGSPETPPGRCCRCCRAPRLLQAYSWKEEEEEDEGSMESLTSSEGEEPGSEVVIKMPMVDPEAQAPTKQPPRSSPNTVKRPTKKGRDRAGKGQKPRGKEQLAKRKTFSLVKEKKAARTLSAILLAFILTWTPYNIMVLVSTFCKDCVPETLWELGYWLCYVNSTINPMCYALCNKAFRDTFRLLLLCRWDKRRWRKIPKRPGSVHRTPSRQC
Summary of the method: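 Homogeneous fluorescence calcium flux, agonist mode. Human M1-expressing CHO cells; compound dosed at 15 concentrations, three independent runs; signal sampled every 1 sec.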

[14] = cAMP Responsive Elements (CRE) small molecule agonists, cell-based qHTS assay (AID 1963590)
Summary of the method: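 HEK 293T cells stably bearing CRE-bla were plated at 2,000 cells per well and rested 18 h. Compounds, positive controls or DMSO were added for 3 h at 37 C. LiveBLAzer B/G substrate was then loaded for 2 h at room temperature.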

[15] = cAMP Responsive Elements (CRE) small molecule antagonists, cell-based qHTS assay (AID 1963591; active means well fitted inhibition curve with a large enough effect in the signal ratio in the repeat runs, not every such curve was filed as active; the % refers to the signal ratio)
Summary of the method: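 First, CRE-bla HEK293T cells settled 18 h at 37 C. Next, compound and 0.25 uM final NKH477 were applied for 3 h. Last, LiveBLAzer B/G substrate was loaded for 2 h at room temperature.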

[16] = biological target: Beta-2 adrenergic receptor (Homo sapiens) (UniProt P07550); assay: Adrenergic beta2 receptor (ADRB2) small molecule antagonists, cell-based qHTS assay (AID 1963592); further: series mostly up to about 92 µM; nearly all actives have a fitted effect of over 50% in size
Chain of Beta-2 adrenergic receptor (Homo sapiens) (P07550 whole entry, looked up): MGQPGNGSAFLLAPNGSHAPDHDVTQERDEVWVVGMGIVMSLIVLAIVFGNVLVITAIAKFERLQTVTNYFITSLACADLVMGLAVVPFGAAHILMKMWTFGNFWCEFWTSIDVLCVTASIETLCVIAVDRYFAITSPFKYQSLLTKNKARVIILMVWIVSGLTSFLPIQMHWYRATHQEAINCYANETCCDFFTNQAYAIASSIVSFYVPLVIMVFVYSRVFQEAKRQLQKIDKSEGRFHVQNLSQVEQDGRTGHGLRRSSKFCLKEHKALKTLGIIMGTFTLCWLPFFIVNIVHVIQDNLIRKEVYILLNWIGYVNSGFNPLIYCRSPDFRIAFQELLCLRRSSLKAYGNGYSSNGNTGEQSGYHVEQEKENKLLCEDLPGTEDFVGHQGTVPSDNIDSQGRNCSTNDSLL
Summary of the method: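 Assay format: CHO-ADRB2 cells, 18-20hr seeding at 37C/5% CO2, then compound plus 1nM isoproterenol agonist mix for 0.5hr RT. Homogeneous time-resolved fluorescence cAMP detection after 1hr, expressed as 665/615 nm ratio.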

[17] = biological target: Beta-2 adrenergic receptor (Homo sapiens) (UniProt P07550); assay: Adrenergic beta2 receptor (ADRB2) small molecule agonists, cell-based qHTS assay (AID 1963593);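 further: CHO cells stably overexpressing human ADRB2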
Summary of the method: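 CHO cells stably over-expressing ADRB2 were plated overnight at 37C, then dosed with compounds plus a stimulation mix containing 100uM IBMX and 25uM Ro-20-1724 for 0.5hr at room temperature. cAMP was measured by HTRF competition, 1hr.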

[18] = biological target: D(2) dopamine receptor (Homo sapiens) (UniProt P14416); assay: Dopamine D2 receptor (DRD2) small molecule agonists, cell-based qHTS assay (AID 1963594); further: nearly all actives have a fitted effect of over 35% in size
Chain of D(2) dopamine receptor (Homo sapiens) (P14416 whole entry, looked up): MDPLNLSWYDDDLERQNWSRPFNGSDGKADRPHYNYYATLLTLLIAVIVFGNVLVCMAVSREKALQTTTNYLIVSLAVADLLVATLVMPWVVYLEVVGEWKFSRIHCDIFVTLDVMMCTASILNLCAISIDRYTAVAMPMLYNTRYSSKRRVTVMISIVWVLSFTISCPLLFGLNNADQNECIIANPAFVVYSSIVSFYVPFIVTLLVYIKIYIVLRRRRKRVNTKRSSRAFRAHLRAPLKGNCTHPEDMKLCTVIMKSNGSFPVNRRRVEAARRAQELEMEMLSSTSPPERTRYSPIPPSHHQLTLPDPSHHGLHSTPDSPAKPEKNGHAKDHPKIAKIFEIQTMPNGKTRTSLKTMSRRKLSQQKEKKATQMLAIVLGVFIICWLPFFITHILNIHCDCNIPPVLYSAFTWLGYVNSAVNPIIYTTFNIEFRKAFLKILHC
Summary of the method: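 HEK293 cells stably expressing human DRD2, pre-treated with PDE inhibitor Ro20-1724 (0.1 mM final) and compound 10 min at room temperature, then stimulated with NKH477 (200nM […]) for 30 min. cAMP read by HTRF (665/620 nm).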

[19] = biological target: D(2) dopamine receptor (Homo sapiens) (UniProt P14416); assay: Dopamine D2 receptor (DRD2) small molecule antagonists, cell-based qHTS assay (AID 1963595; active means well fitted inhibition curve with a large enough effect in the signal ratio in the repeat runs, with a control signal flat; the % refers to the signal ratio)
Summary of the method: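 HEK293 cells stably expressing DRD2, preincubated with 0.1 mM Ro20-1724 and compounds 10 min, were stimulated with 200 nM NKH477 plus 12 nM quinpirole for 30 min at room temperature; cAMP measured by HTRF (665/620 nm).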

[20] = biological target: Muscarinic acetylcholine receptor M1 (Homo sapiens) (UniProt P11229); assay: Cholinergic receptor muscarinic 1 (CHRM1) small molecule antagonists, cell-based qHTS assay (AID 1963588); further: nearly all actives have a fitted effect of over 40% in size
Summary of the method: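 Compounds were tested at 15 concentrations in three independent runs. Dye-loaded CHRM1-CHO cells were exposed 5 min at room temperature before stimulation by acetylcholine added at 50nM. Intracellular calcium was read kinetically on FDSS for 3 min.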

Measured: Potency

CC(C)c1ccc(C(C)C)cc1
not listed: [20]
inactive: all other assays above

C=C(C)CNCC
not listed: [17]
inactive: all other assays above

OC[C@@H](O)[C@@H](O[C@@H]1O[C@H](CO)[C@H](O)[C@H](O)[C@H]1O)[C@H](O)[C@@H](O)CO
not listed: [6] | [17] | [19]
inactive: all other assays above

CC1(C)[C@@H](O[C@H]2O[C@H](C(=O)O)[C@@H](O)[C@H](O)[C@H]2O[C@@H]2O[C@H](C(=O)O)[C@@H](O)[C@H](O)[C@H]2O)CC[C@]2(C)[C@H]3C(=O)C=C4[C@@H]5C[C@@](C)(C(=O)O)CC[C@]5(C)CC[C@@]4(C)[C@]3(C)CC[C@@H]12
not listed: [7] | [11] | [12] | [13] | [17] | [20]
inactive: all other assays above

CS(=O)(=O)c1ccc([C@@H](O)[C@@H](CO)NC(=O)C(Cl)Cl)cc1
not listed: [11] | [12] | [13] | [17] | [20]
inactive: all other assays above

C[C@@H](O)[C@H]1C(=O)N2C(C(=O)O)=C(S[C@@H]3CN[C@H](C(=O)N(C)C)C3)[C@H](C)[C@H]12
not listed: [2] | [11] | [12] | [13] | [20]
inactive: all other assays above

O=C(O)CCCCCCCC(=O)O
not listed: [4] | [13] | [18] | [19]
inactive: all other assays above

Cc1ccccc1C(OCCN(C)C)c1ccccc1 (stereo unspecified)
inactive: [1] | [3] | [4] | [5] | [6] | [8] | [14] | [15] | [16] | [18] | [19]
